High-throughput results as filed in PubChem BioAssay.
Rows were chosen to be rich in hits. Some 2.2% of all compounds tested hit in one or more screens of this group.
aSyn 5UTR inh: 5' untranslated region of α-synuclein, MLPCN primary screen. alpha-synuclein 5'UTR reporter, inhibitor activity. inhibition, % (tested at 7.5 µM). actives 0.82% (n = 300,000). AID 1813; in the data active = inhibition above about 60%;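 note: H4 neuroglioblastoma cells stably carrying SNCA 5'UTR luciferase fusion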
Ba/F3 V617F tox: reduce viability of Ba/F3 cells dependent on JAK2V617F. inhibition, % at 5.6 µM. Ba/F3 EpoR-JAK2V617F viability, ATP luminescence. actives 1.1% (n = 220,000);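 active = inhibition above the campaign mean plus 3 SD over all tested compounds, cut at about 24% in these data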;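 note: cytokine-independent growth of Ba/F3 cells driven by EpoR plus mutant JAK2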
BaF3 tox: parental Ba/F3 viability inhibition as JAK2V617F counter-screen | inhibition, % at 5.6 µM | CellTiter-Glo ATP luminescence | AID 1486 | actives 1.1% (n = 220,000);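 active = inhibition above a per-campaign cutoff, the mean inhibition of all tested compounds plus 3 SD, cut at about 27% in these data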
APP transl inh: APP translation inhibition. SH-SY5Y APP 5'UTR-luciferase reporter, luminescence. inhibition, % at 2 µM. actives 0.82% (n = 190,000). AID 1285;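 active = inhibition above a set limit, derived from the sample mean plus 3 SD, cut at about 45% in these data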
KLF5 inhibitor: suppresses KLF5 promoter-driven expression; actives 0.23% (n = 290,000); inhibition, % at 5 µM; DLD-1 KLF5 promoter-luciferase reporter, luminescence;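 active = inhibition above a per-plate limit of that plate's mean compound inhibition plus 3 SD, cut at about 60% in these data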;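 note: higher means less KLF5 promoter-driven luciferase light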
IEC-6 tox: counter-screen for KLF5 inhibitors: cytotoxicity in IEC-6 cells; inhibition, % at 5 µM; actives 0.78% (n = 290,000); IEC-6 cytotoxicity, luminescence viability; in the data active = inhibition above about 22%
Hits are given with their value; i = inactive; ? = inconclusive; nt = no result given.

SMILES | aSyn 5UTR inh | Ba/F3 V617F tox | BaF3 tox | APP transl inh | KLF5 inhibitor | IEC-6 tox
CSc1cccc(NC(=O)C(=O)NCc2ccccc2)c1 | i | i | i | nt | i | i
CCN(CC)S(=O)(=O)c1ccc2c(c1)nc(SCn1nnc3ccccc3c1=O)n2CC | i | i | i | 92 | i | i
CCOc1cc(C(=O)N(CC)CC(=O)Nc2c(F)cccc2F)ccc1OCC(=O)N1CCCCC1 | i | nt | nt | nt | nt | nt
Cc1ccc(C)c(Cn2c(O)c(N=NC(=S)Nc3ccccc3F)c3ccccc32)c1 | 72 | i | i | i | i | i
CCN(CC)S(=O)(=O)c1cccc(C(=O)N/N=C(\C)c2ccc(O)cc2O)c1 | 110.6 | i | i | i | i | i
Cn1c(=O)c(Cc2ccccc2)c(O)c2ccccc21 | i | i | i | i | i | i
N#Cc1ccc(N2CCc3ccccc3C2)c([N+](=O)[O-])c1 | 81.1 | i | i | i | i | i
O=C(CCCN1C(=O)c2cccc3cccc(c23)C1=O)Nc1nccs1 | i | i | i | nt | i | i
Cc1[nH]nc2nc(SCC(=O)NCCC3=CCCCC3)n(-c3ccc(Br)cc3)c(=N)c12 | 75 | nt | nt | nt | i | i
O=C(CCc1nnc(-c2ccc(-c3ccccc3)cc2)o1)NCCc1ccccn1 | 90 | i | i | i | i | i
COc1ccc(C(=O)/C=C2/c3ccccc3CC(C)(C)N2C)cc1 | i | i | i | 48 | i | i
COc1ccc(OC)c(C2=Nn3c(nnc3-c3cc(OC)c(OC)c(OC)c3)SC2)c1 | i | i | i | i | i | i
CC(=O)Nc1ccc(S(=O)(=O)N(C)CCOCc2ccccc2)cc1 | i | i | 43 | i | i | i
Cc1cc([N+](=O)[O-])nn1CC(=O)Nc1ccc(Cl)cn1 | i | i | i | i | i | i
Cc1cc[n+](CC[n+]2ccc(C)cc2)cc1 | i | nt | nt | nt | nt | nt
CCC(=O)N1CCN(c2ccc(NC(=O)c3ccco3)cc2Cl)CC1 | i | nt | nt | nt | i | i
C=CCN(C(=O)Nc1ccc(F)cc1)C1CC(=O)N(c2ccc(OC)cc2)C1=O (configuration not stated) | nt | i | i | i | i | i
COc1cccc(-c2cc(C(=O)N3CCOCC3)no2)c1 | i | nt | nt | nt | i | i
COc1ccc(N2CCN(Cc3cc(=O)oc4cc(-c5ccccc5)c(O)cc34)CC2)cc1 | 73.1 | i | i | i | i | i
CCOC(=O)c1c(CNc2ccncc2)n(C)c2cc(Br)c(O)cc12 | i | 38 | 41 | i | i | i
COc1ccc(C(=O)c2no[n+]([O-])c2C(=O)c2ccc(OC)cc2)cc1 | i | i | i | i | i | i
COC(=O)c1cc(C)nc2c1C(=O)C(=O)C=C2N1CCOCC1 | i | nt | nt | nt | i | i
Cc1cccc[n+]1CC(=O)/C=C1\N(C)c2ccccc2C1(C)C | i | 90.5 | 67.0 | i | i | i
COc1cccc(C(=O)Nc2nc3ccccc3s2)c1 | i | nt | nt | nt | i | i
Cc1ccc(-n2nc(C)c3c2OC(N)=C(C#N)C3c2ccccc2F)cc1 (configuration not stated) | i | i | i | 47 | i | i
SMILES | aSyn 5UTR inh | Ba/F3 V617F tox | BaF3 tox | APP transl inh | KLF5 inhibitor | IEC-6 tox
C/C(=N\NC(=O)CNC(=O)c1cccs1)c1ccc(Cl)c(Cl)c1 | i | nt | nt | nt | i | i
CCOc1ccc2ccccc2c1/C=N/NC(=O)c1ccc(C)nc1 | i | nt | nt | nt | i | i
O=C(NC(c1ccc(Cl)cc1)c1cc(Cl)c2cccnc2c1O)c1cccnc1 (configuration not stated) | 98.0 | i | i | 78.8 | i | i
CCCCCn1c2c(c(=N)c3ccccc31)CCC2 | i | 89 | 69 | nt | i | i
Cc1cc(C)c(NC(=O)CCN2CCN(Cc3ccccc3)CC2)c(C)c1 | 98 | nt | nt | nt | nt | nt
COc1ccccc1N1C(N)=NC(N)=NC1(C)C | i | i | i | i | i | i
Cc1c(C(=O)N/N=C/c2c(O)ccc3ccccc23)nnn1-c1nonc1N | 63 | nt | nt | nt | i | i
CCN1CCN(c2ccc(S(=O)(=O)N3CCCCC3)cc2NC(=O)c2ccc([N+](=O)[O-])o2)CC1 | i | nt | nt | nt | nt | nt
CCCC(=O)Nc1ccc(C(=O)N/N=C/c2ccc([N+](=O)[O-])o2)cc1 | 111 | i | i | 96 | i | i
NC(=S)N/N=C/c1ccc(-n2nncc2-c2ccc(Cl)cc2)cc1 | i | nt | nt | nt | i | i
COc1ccc(OC)c(/C=N/NC(=O)c2[nH]ncc2Br)c1 | i | i | i | nt | i | i
CCCCCCCC(=O)Nc1ccc(C(=O)N/N=C/c2cccc([N+](=O)[O-])c2)cc1 | 76 | i | i | i | i | i
c1ccc(-c2ccccc2OCCOCCN2CCc3ccccc3C2)cc1 | i | i | 47.1 | i | i | i
Cc1cc(C(=O)CSc2nnc(-c3cccs3)n2Cc2ccccc2)c(C)n1C | i | i | i | i | i | i
CCC(=O)Nc1ccc(NC(=S)Nc2ccccc2)cc1 | i | i | 58 | i | i | i
CCOc1ccc(Br)cc1CC(=O)O | i | i | i | i | i | i
O=C(C[n+]1ccc(C(=O)NCc2ccccc2)cc1)c1ccc2c(c1)OCCO2 | i | i | i | i | i | i
CC1CCN(Cc2c(C(=O)N/N=C/c3ccc(C(C)(C)C)cc3)nnn2-c2nonc2N)CC1 | 64 | nt | nt | nt | i | i
Cc1ccccc1CNC(=O)CCC(=O)N1CCOc2ccccc21 | i | nt | nt | nt | i | i
Cc1n(Cc2ccccc2)c2ccccc2[n+]1Cc1ccccc1 | i | nt | nt | nt | i | i
COc1ccc(CN2CCN(C(=O)CC(C)C)CC2)cc1 | i | nt | nt | nt | i | i
COc1ccc(C(=O)Nc2sc3c(c2C#N)CCN(C(C)=O)C3)cc1 | i | i | i | i | i | i
O=C(CCc1ccccc1)Oc1ccccc1[N+](=O)[O-] | i | nt | nt | nt | nt | nt
CCOC(=O)c1c(C)n(-c2ccc(C)cc2)c2ccc(OCC(O)CNCC3CCCO3)cc12 (configuration not stated) | 75 | i | i | i | i | i
Cc1sc(NC(=O)c2c(F)cccc2F)nc1-c1ccccc1 | i | nt | nt | nt | i | i
SMILES | aSyn 5UTR inh | Ba/F3 V617F tox | BaF3 tox | APP transl inh | KLF5 inhibitor | IEC-6 tox
CN(C)c1ccc(-c2noc(-c3ccccc3O)n2)cc1 | 71.4 | i | i | i | i | i
Cc1ccc(CC(=O)NCc2ccc(F)cc2)cc1 | i | 35 | 58 | i | i | 50
COc1ccc(S(=O)(=O)Cc2ccc(C(=O)N3CCN(c4cccc(C)c4C)CC3)o2)cc1 | i | i | i | i | i | i
Cc1cc(C)c(S(=O)(=O)Nc2cc(SCC(=O)O)c(O)c3ccccc23)cc1C | 66.8 | i | i | i | i | i
CCOc1ccc(-n2c(SCC(=O)Nc3ccc(Br)cc3)nc3n[nH]c(C)c3c2=N)cc1 | 82 | i | i | i | i | i
CCOC(=O)c1[nH]c2ccc(OC)cc2c1NC(=O)c1nonc1C | i | i | i | 46.3 | i | i
CC(=O)Nc1ccc(Nc2nc(C)c([N+](=O)[O-])c(Nc3ccccc3)n2)cc1 | ? | i | i | i | i | i
CCN(CC)c1ccc(N=Cc2ccc(N(CC)CC)cc2O)cc1 | i | i | i | i | i | i
Cc1cc(NC(c2cccnc2)c2ccc3cccnc3c2O)no1 (configuration not stated) | 77 | i | i | 54 | i | i
CCn1c(/C=C/N(C)c2ccccc2)[n+](CC)c2ccc(Cl)cc21 | i | 87 | 65 | i | i | i
